Measurements reported in paper PMC4336329 (PLoS ONE, 2015).
The campaign covered roughly 310,000 compounds. About 2,200 (0.71%) showed an effect of 50% or more. Effects have a minus sign here. Shown is part of a subset that was picked to be rich in strong results.

What follows are molecules tested against human ether-à-go-go-related gene (hERG) potassium channel (human, UniProt Q12809) (assay: primary screen, population patch clamp on CHO cells stably expressing hERG; higher = less effect of the substance).
Sequence of human ether-à-go-go-related gene (hERG) potassium channel (Q12809 whole entry, looked up): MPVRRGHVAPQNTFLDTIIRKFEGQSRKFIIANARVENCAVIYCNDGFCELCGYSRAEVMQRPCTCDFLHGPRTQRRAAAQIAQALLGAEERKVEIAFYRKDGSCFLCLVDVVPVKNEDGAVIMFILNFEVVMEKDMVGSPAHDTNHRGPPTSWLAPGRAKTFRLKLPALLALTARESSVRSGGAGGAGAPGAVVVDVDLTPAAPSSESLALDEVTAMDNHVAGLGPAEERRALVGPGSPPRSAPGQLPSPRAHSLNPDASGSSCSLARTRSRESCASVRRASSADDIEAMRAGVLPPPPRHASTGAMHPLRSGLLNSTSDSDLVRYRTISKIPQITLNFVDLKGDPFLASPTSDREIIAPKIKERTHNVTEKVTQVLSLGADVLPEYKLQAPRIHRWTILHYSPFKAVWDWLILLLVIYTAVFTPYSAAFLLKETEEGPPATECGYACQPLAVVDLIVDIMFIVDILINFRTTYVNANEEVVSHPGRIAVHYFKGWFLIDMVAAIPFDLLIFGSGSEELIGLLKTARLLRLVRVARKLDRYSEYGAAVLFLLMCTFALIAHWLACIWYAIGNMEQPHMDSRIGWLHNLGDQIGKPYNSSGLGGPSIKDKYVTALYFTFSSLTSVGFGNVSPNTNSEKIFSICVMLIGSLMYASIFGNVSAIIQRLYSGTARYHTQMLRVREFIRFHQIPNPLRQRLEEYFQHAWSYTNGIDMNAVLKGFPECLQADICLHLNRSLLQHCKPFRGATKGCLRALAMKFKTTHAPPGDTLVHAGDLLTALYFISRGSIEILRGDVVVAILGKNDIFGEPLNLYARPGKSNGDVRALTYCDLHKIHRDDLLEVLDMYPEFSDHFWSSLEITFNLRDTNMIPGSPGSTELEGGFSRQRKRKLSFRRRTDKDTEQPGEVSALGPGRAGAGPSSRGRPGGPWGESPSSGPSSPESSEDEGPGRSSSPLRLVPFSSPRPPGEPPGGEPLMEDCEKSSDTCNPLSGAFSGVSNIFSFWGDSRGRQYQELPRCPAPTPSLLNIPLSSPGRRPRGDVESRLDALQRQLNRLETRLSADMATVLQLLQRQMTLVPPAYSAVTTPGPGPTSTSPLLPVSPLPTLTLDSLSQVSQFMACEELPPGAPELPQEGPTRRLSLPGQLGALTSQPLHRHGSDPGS

SMILES	hERG current change (%, negative = inhibition) at 1uM
COc1ccc(-n2nnnc2SCC(=O)Nc2ccccc2N2CCOCC2)cc1	-6.62%
C=CCN1N=C(c2ccc(Cl)s2)CSC1=O	22.3%
COc1cccc(/C=C2\SC(N)=NC2=O)c1OS(=O)(=O)c1ccccc1	2.6%
COc1ccccc1OCC(=O)NCCS(=O)(=O)N1CCN(c2ccc(F)cc2)CC1	-3.49%
CCCCN(CC)C(=O)Cc1ccccc1OC	18%
CCOC(=O)C1(CCc2ccccc2)CCN(Cc2cccc3c2OCO3)CC1	-63.7%
CCOC(=O)C1(Cc2ccccc2)CCCN(Cc2ccc(OCC)c(CO)c2)C1 (stereo not shown)	4.54%
CCOc1ccc(CN2CCN(Cc3nc(C(C)C)cs3)CC2CCO)cc1 (stereo not shown)	-85.5%
COc1ccccc1/C=c1\sc2nc(-c3ccco3)nn2c1=O	17.5%
CC(C)c1ccc(OCC(O)CN2CCN(c3ccccn3)CC2)cc1.Cl (stereo not shown)	-27.7%
CCOC(=O)C1=C[C@]2(CC)CCCN3CCc4c(n1c1ccccc41)[C@@H]32	-95.5%
COc1cc2c(cc1OC)CN(c1nc(CN3CCCC3)nc3sc(C)c(C)c13)CC2	-22.9%
O=C(c1ccco1)N1CCCN(Cc2nc(Cc3ccccc3)no2)CC1	1.8%
CC(=O)c1cc(CN2CCC(n3nccc3NC(=O)c3ccccc3Cl)CC2)cs1	-40.5%
CCN(CC)S(=O)(=O)c1ccc(NCCCn2ccnc2)c([N+](=O)[O-])c1	-7.58%
COc1ccccc1OCC(=O)N1CCCC(N2CCN(c3ccc(F)cc3)CC2)C1 (stereo not shown)	4.57%
COC(=O)c1sc(Nc2ccccc2)nc1C	13.5%
CN(C)S(=O)(=O)N1CCN(c2ccccc2)CC1	-0.132%
COc1ccc(C(=O)CCN2CCN(c3ccccc3OC)CC2)cc1.Cl	-4.48%
O=C(CCCC(=O)c1ccc(F)cc1)c1ccc(F)cc1	5.62%
CCOc1ccc(N2C(=O)CC(NCCNc3ccc([N+](=O)[O-])cn3)C2=O)cc1 (stereo not shown)	-37.8%
Cc1ccc2c(CN3CCN(CCO)CC3)cc(=O)oc2c1	-52.1%

SMILES	hERG current change (%, negative = inhibition) at 1uM
COc1ccccc1N/C(N)=N/c1nc(C)cc(C)n1	-2.38%
O=C(NNC(=O)c1cccs1)c1ccc(Cl)cc1	9.36%
CN(Cc1ccc(OC(F)F)cc1)C(=O)c1ccc(S(=O)(=O)N(C)c2ccccc2)cc1	-19.2%
Cn1c(=O)c2c(ncn2CC(=O)N2CCN(c3ccc([N+](=O)[O-])cc3)CC2)n(C)c1=O	-69.6%
CCC(c1nnnn1CCc1ccccc1)N1CCN(c2ccc(OC)cc2)CC1 (stereo not shown)	14.5%
OC1CCCN(Cc2cccc3ccccc23)C1 (stereo not shown)	14.7%
Cl.O=C(CN1CCCCC1)c1ccc(F)cc1	7.09%
COc1cc(/C=N/Nc2nc3ccccc3[nH]2)cc(Br)c1OCC(=O)N(C)C	0.153%
COc1ccc(CCN(C)CC(O)COc2c(C)ccc(C)c2C)cc1OC (stereo not shown)	-68.7%
COCCCNS(=O)(=O)c1ccc2c(c1)OCCO2	5.7%
O=[N+]([O-])c1cccc(C(=NCc2ccccc2)NO)c1	15.5%
CCOC(=O)C1(Cc2ccccc2)CCN(Cc2nccn2CC)CC1	8.81%
NC(=O)c1ccccc1NC(=O)CN1CCCCCC1	13.4%
Cc1cc(C(=O)N2CCCC(N3CCN(c4ccc(F)cc4)CC3)C2)no1 (stereo not shown)	-19.1%
[O-][Cl+3]([O-])([O-])[O-].c1ccc(-c2cc(-c3ccccc3)[n+](-c3ccccc3)c(-c3ccccc3)c2)cc1	-27.7%
O=[N+]([O-])c1cccc2ccc(/C=C/c3ccc(Cl)cc3)nc12	1.88%
Cc1ccc(-n2ncc3c2CC(C)(C)CC3NC(=O)c2ccc[n+]([O-])c2)cc1 (stereo not shown)	7.22%
CCOC(=O)c1ccc2c(c1)n(CC)c(/C=C/Nc1ccccc1)[n+]2CC.[I-]	-86.7%
Cc1ccc(N2C(=O)/C(=C/N3CCN(C(=O)c4ccco4)CC3)C(=O)NC2=S)cc1C	1.67%
COc1ccc(N2CC(C(=O)Nc3ccccc3N3CCCC3)CC2=O)c(OC)c1 (stereo not shown)	8.29%
O=C(Nc1ccc2c(c1)OCO2)C1CCN(C(=O)c2ccc(Br)cc2)CC1	-42.3%
COC(=O)c1sccc1-n1cccc1C(=O)N1CCOCC1	-11.6%

SMILES	hERG current change (%, negative = inhibition) at 1uM
COc1ccc(-c2csc(NC(=O)CN3C(=O)NC4(CCCC4)C3=O)n2)cc1	1.42%
Cc1cccc(-n2c(SCC(=O)N(C)C3CCS(=O)(=O)C3)nc3ccccc3c2=O)c1C (stereo not shown)	13.9%
CCCN1C(=O)/C(=C/C=C2\N(CC)c3ccccc3C2(C)C)SC1=S	5.72%
Br.O=C(CN1CCCCC1)c1ccc(OC(F)F)cc1	-63.4%
O=C(Cc1coc2cc3c(cc12)CCC3)NCC1(N2CCCCC2)CCCCC1	-59.2%
COc1cccc(-n2c(Cc3cc(=O)[nH]c(=O)[nH]3)nnc2SC(C)C)c1	2.56%
Cc1ccc(NC(=S)NC(=O)CC2CC(C)(C)OC2=O)cc1 (stereo not shown)	8.78%
O=C(O)C1=C(OCc2ccc(F)c(F)c2)C(=O)NCC1	13.4%
COc1ccc2nc(C)cc(N3CCOCC3)c2c1	7.31%
Cc1cc(C(=O)NC2CC(C)(C)Cc3c2cnn3-c2cccc(F)c2)n(C)n1 (stereo not shown)	3.12%
CCOc1ccc(CN2CCN(Cc3ccon3)CC2CCO)cc1 (stereo not shown)	-33.5%
O=C(c1ccccc1)N1CCN(CCc2ccccn2)CC1	16.3%
CCOc1cc(CN2CCC(CO)(Cc3cccc(C(F)(F)F)c3)CC2)ccc1OC	-78%
Br.O=C(CN1C2=NCCN2c2ccccc21)c1ccc(Br)s1	-0.685%
COc1ccc(C(=O)N2CCN(c3cccc(Cl)c3)CC2)cc1S(=O)(=O)NC1CC1	-79.6%
COc1ccc(OCC(=O)N2CCN(C(=O)c3ccc([N+](=O)[O-])cc3)CC2)cc1	-43.2%
COc1ccc(C(=O)N2CCC(C(=O)Nc3ccc(C)cc3)CC2)cc1	-31.9%
CC(C)N(C)C1CCN(C(=O)Nc2ccc(Cl)c(Cl)c2)CC1	-19.5%
Cn1c(=O)[nH]c(=O)c2c1nc(SCCO)n2CCCc1ccccc1	5.4%
NS(=O)(=O)OCCCc1ccc(C(F)(F)F)cc1	6.75%
c1ccc2c(Nc3ccc4c(c3)OCCO4)c3c(nc2c1)CCCC3	-83.5%
Fc1ccc(-n2cc(CNCCc3cccnc3)c(-c3ccccc3Cl)n2)cc1	-10%

SMILES	hERG current change (%, negative = inhibition) at 1uM
Cc1c(C(=O)N2CCN(C(=O)c3ccccc3)CC2)oc2ccc(F)cc12	-5.86%
Cc1ccc(N(CC(O)CN2CCOCC2)S(=O)(=O)c2ccc3ccccc3c2)cc1 (stereo not shown)	-55.6%
COCCCn1c(=NC(=O)c2ccccc2)c(C#N)cc2c(=O)n3cccc(C)c3nc21	-49%
Cc1cc(=O)n2nc(N3CCCC3C(=O)Nc3cccc(Cl)c3C)sc2n1 (stereo not shown)	12.5%
CC(=O)c1ccc2c(c1)OCCOCCOc1ccc(C(C)=O)cc1OCCOCCO2	-84.8%
O=c1c2ccccc2nnn1CSc1nnc2ccccn12	6.78%
CC1CCN(CCCn2c(SCC(=O)Nc3ccccc3Cl)nc3ccccc3c2=O)CC1	-34.1%
CN1CCC(=O)N([C@H](COc2ccccc2)Cc2ccccc2)CC1	-8.2%
O=C1CC(NS(=O)(=O)c2cccnc2)CN1c1cccc(F)c1 (stereo not shown)	10.3%
Cc1cnc(C(=O)NNC(=O)c2ccc(Br)cc2)cn1	2.55%
CN(C)S(=O)(=O)c1cccc(C(=O)OCC(=O)N2CCCC2=O)c1	12.1%
Cc1ccc2c(c1)c1c(c(=O)n(-c3ccccc3C)c(=O)n1CC(=O)NCC1CCCO1)n2C (stereo not shown)	0.188%
CCN(CCCC(=O)c1ccc(F)cc1)CCc1ccccc1.Cl	-86.5%
CN(CCNC(=O)C1CCC(=O)N(Cc2cccc(F)c2)C1)CCc1ccccc1 (stereo not shown)	-14.8%
Cc1ccc(N2CC(C(=O)Nc3ccccc3C(=O)NC3CCCCC3)CC2=O)cc1 (stereo not shown)	5.42%
CCN(CC)CCCN(C(=O)c1ccc(OC)cc1)c1nc(-c2ccc(OC)cc2)cs1	-15.5%
Cc1noc(C)c1COC(=O)c1cccc(S(=O)(=O)N2c3ccccc3CC2C)c1 (stereo not shown)	10.5%
CCn1c(C)[n+](CC)c2ccc(C(=O)N(C)c3ccccc3)cc21.[I-]	25.5%
Cc1ccc(Nc2nc(N)nc(CN3CCCCCC3)n2)cc1	-45.2%
